Measured values as given in PubChem BioAssay (NCI).
About 83,000 compounds went through this panel and 20% of them were active in at least one assay; those are over-represented in the sample as a whole.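 Percent growth is the endpoint: 0 to 100 indicates growth inhibition (40 means 60% inhibition), 0 means no net growth, and negative values indicate cell death.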 Active and inactive are the calls of the source. Rule for the calls: active = growth percent below 10; inactive = the rest.

Key:
Assay in all cases: NCI-60 one-dose screen, 48 h (100 = growth as untreated, 0 = no growth, -100 = all killed)
Settings in all cases: 10 µM unless noted
SK-MEL-2 melanoma = tested on: SK-MEL-2 melanoma
EKVX NSCLC = tested on: EKVX NSCLC
SN12C renal = tested on: SN12C renal
UO-31 renal = tested on: UO-31 renal
TK-10 renal = tested on: TK-10 renal
ACHN renal = tested on: ACHN renal
CAKI-1 renal = tested on: CAKI-1 renal
A498 renal = tested on: A498 renal
CCRF-CEM leukemia = tested on: CCRF-CEM leukemia
MOLT-4 leukemia = tested on: MOLT-4 leukemia

Measured: growth

COc1c(B(O)O)cc(F)cc1-c1nc2ccc3[nH]ncc3c2c2c1COCC2
inactive: SK-MEL-2 melanoma 93.9% | EKVX NSCLC 75.3% | SN12C renal 50.3% | UO-31 renal 55% | TK-10 renal 14.2% | ACHN renal 36.4% | A498 renal 106% | CCRF-CEM leukemia 19.1% | MOLT-4 leukemia 53.1%
active: CAKI-1 renal -12.1%

Cn1cc(-c2cc3nc(-c4cn(C)c5ncc(Br)cc45)cc(N)n3n2)c2cc(F)ccc21
active: ACHN renal -7.44% | CAKI-1 renal -3.51% | CCRF-CEM leukemia 5.26%
inactive: SK-MEL-2 melanoma 88.8% | EKVX NSCLC 49% | SN12C renal 26.4% | UO-31 renal 20.3% | TK-10 renal 16% | A498 renal 125% | MOLT-4 leukemia 17.4%

O=C(N/N=C/c1c[nH]c2ccccc12)Nc1ccccc1Cl
active: EKVX NSCLC 2.29% | SN12C renal 0.991% | A498 renal -8.24% | CCRF-CEM leukemia 9.84% | MOLT-4 leukemia 5.56%
inactive: SK-MEL-2 melanoma 13.9% | UO-31 renal 23.2% | TK-10 renal 34.2% | ACHN renal 10.7% | CAKI-1 renal 16.1%

Cn1cc(-c2cc(N)n3nc(-c4c[nH]c5ccccc45)cc3n2)c2cc(Br)ccc21
active: SK-MEL-2 melanoma -65.4% | EKVX NSCLC -86.5% | SN12C renal -78.8% | UO-31 renal -82.3% | TK-10 renal -94.6% | ACHN renal -87.7% | CAKI-1 renal -87.3% | A498 renal -92.5% | CCRF-CEM leukemia -22.9% | MOLT-4 leukemia 7.68%

Cc1ccc2nc(SCc3ccccc3F)n(-c3ccccc3)c(=O)c2c1
inactive: SK-MEL-2 melanoma 102% | EKVX NSCLC 59.9% | SN12C renal 90.6% | UO-31 renal 83.7% | TK-10 renal 90.2% | ACHN renal 92.9% | CAKI-1 renal 83.3% | A498 renal 137% | CCRF-CEM leukemia 73% | MOLT-4 leukemia 73.3%

CC1=C(C(=O)OC(C)C)C(c2ccc(O)cc2)NC(=O)N1 (stereo not given)
inactive: SK-MEL-2 melanoma 96.5% | EKVX NSCLC 96.1% | SN12C renal 106% | UO-31 renal 92.2% | TK-10 renal 90.2% | ACHN renal 106% | CAKI-1 renal 95.3% | A498 renal 113% | CCRF-CEM leukemia 93.9% | MOLT-4 leukemia 97.8%

Cc1ccc(NC(=O)N/N=C/c2c[nH]c3ccccc23)c(C)c1
active: MOLT-4 leukemia 6.25%
inactive: SK-MEL-2 melanoma 20.5% | EKVX NSCLC 34.7% | SN12C renal 15.9% | UO-31 renal 26.6% | TK-10 renal 30.5% | ACHN renal 22.8% | CAKI-1 renal 29.1% | A498 renal 55.7% | CCRF-CEM leukemia 10%

COc1ccc(-c2cc(C)nc3[nH]c(=O)sc23)cc1
active: UO-31 renal 3.27% | A498 renal 6.1%
inactive: SK-MEL-2 melanoma 100% | EKVX NSCLC 89.5% | SN12C renal 43.2% | TK-10 renal 17.1% | ACHN renal 31.9% | CAKI-1 renal 40.5% | CCRF-CEM leukemia 81.5% | MOLT-4 leukemia 86.8%

COc1cc(C2CC(c3ccc(Cl)cc3)=Nc3c(N)nc(N)nc3N2)ccc1Oc1nc(Nc2ccc(F)cc2)nc(N(C)C)n1 (stereo not given)
inactive: SK-MEL-2 melanoma 64.1% | EKVX NSCLC 49.6% | SN12C renal 55.6% | UO-31 renal 34.6% | TK-10 renal 72.1% | ACHN renal 62.3% | CAKI-1 renal 35.3% | A498 renal 59.5% | CCRF-CEM leukemia 47%
active: MOLT-4 leukemia -8.16%

Cc1ccc(C(=O)Nc2cc(-n3cnc(F)c3)cc(C(F)(F)F)c2)cc1C#Cc1cnc2cccnn12
inactive: SK-MEL-2 melanoma 40.7% | EKVX NSCLC 74.2% | SN12C renal 45.6% | UO-31 renal 39.9% | TK-10 renal 83.2% | ACHN renal 59.4% | CAKI-1 renal 63.1% | A498 renal 103% | CCRF-CEM leukemia 29% | MOLT-4 leukemia 44.7%

CN1CCc2c(sc3ncnc(N/N=C/c4cccc(Cl)c4Cl)c23)C1
active: ACHN renal -39.1% | CCRF-CEM leukemia 4.9% | MOLT-4 leukemia 6.34%
inactive: SK-MEL-2 melanoma 104% | EKVX NSCLC 67.4% | SN12C renal 10.3% | UO-31 renal 42.6% | TK-10 renal 72.7% | CAKI-1 renal 79.4% | A498 renal 114%

Cc1cn(-c2cc(NC(=O)c3ccc(C)c(-n4cc(-c5cnc6cccnn56)nn4)c3)cc(C(F)(F)F)c2)cn1
inactive: SK-MEL-2 melanoma 64.9% | EKVX NSCLC 98.9% | SN12C renal 85.9% | UO-31 renal 58.2% | TK-10 renal 111% | ACHN renal 85.7% | CAKI-1 renal 94.7% | A498 renal 185% | CCRF-CEM leukemia 54.6% | MOLT-4 leukemia 38.9%

Cc1ccc(-c2cc(-c3ccccc3)[nH]c(=O)c2C#N)cc1
inactive: SK-MEL-2 melanoma 95.5% | EKVX NSCLC 82.8% | SN12C renal 86.5% | UO-31 renal 73.2% | TK-10 renal 95.1% | ACHN renal 79.1% | CAKI-1 renal 81.9% | A498 renal 84.8% | CCRF-CEM leukemia 76.7% | MOLT-4 leukemia 91.3%

CCOC(=O)/C(F)=C/C1CC1C(c1ccccc1)c1ccccc1 (stereo not given)
inactive: SK-MEL-2 melanoma 86.3% | EKVX NSCLC 86.5% | SN12C renal 98.8% | UO-31 renal 70.2% | TK-10 renal 101% | ACHN renal 98.9% | CAKI-1 renal 65.6% | A498 renal 87.9% | CCRF-CEM leukemia 85.4% | MOLT-4 leukemia 76.8%

Cc1cc(=O)oc2cc(OCC(O)CNN3C(=O)c4cccc5c(N6CCN(C)CC6)ccc(c45)C3=O)ccc12 (stereo not given)
inactive: SK-MEL-2 melanoma 92.2% | EKVX NSCLC 97.3% | SN12C renal 88.9% | UO-31 renal 83.8% | TK-10 renal 138% | ACHN renal 91.2% | CAKI-1 renal 96.2% | A498 renal 122% | CCRF-CEM leukemia 96.7% | MOLT-4 leukemia 90.4%

COc1ccc(-c2cc(-c3cc(C(C)C)c(O)cc3C)nn2-c2ccc(S(N)(=O)=O)cc2)cc1
inactive: SK-MEL-2 melanoma 54.7% | EKVX NSCLC 61.1% | SN12C renal 16% | UO-31 renal 39.1% | TK-10 renal 58% | ACHN renal 55.8% | CAKI-1 renal 63.9% | A498 renal 87.7% | CCRF-CEM leukemia 12.2% | MOLT-4 leukemia 14.7%

COc1ccc2[nH]c(O)c(N=Nc3nc(-c4ccc(Cl)cc4)cs3)c2c1
active: EKVX NSCLC -3.25% | SN12C renal -69.2% | UO-31 renal -61.4% | TK-10 renal 7.57% | ACHN renal -79.1% | CAKI-1 renal -37.6% | A498 renal -89.7% | MOLT-4 leukemia -16.5%
inactive: SK-MEL-2 melanoma 14% | CCRF-CEM leukemia 15.7%

O=C(c1ccc(Cl)cc1)C1[C@H](c2ccccc2Cl)[C@@H](c2ccccc2)NC12C(=O)Nc1ccccc12 (stereo not given in full)
inactive: TK-10 renal 12.1%
active: SK-MEL-2 melanoma -85.3% | EKVX NSCLC 1.03% | SN12C renal -89.1% | UO-31 renal 3.34% | ACHN renal 1.1% | CAKI-1 renal 3.65% | A498 renal -29% | CCRF-CEM leukemia 4.66% | MOLT-4 leukemia -32.1%

O=C(Nc1ccc(S(=O)(=O)N2CCCCC2)cc1)C(Cl)Cl
inactive: SK-MEL-2 melanoma 104% | EKVX NSCLC 95.4% | SN12C renal 112% | UO-31 renal 97% | TK-10 renal 103% | ACHN renal 109% | CAKI-1 renal 97.9% | A498 renal 111% | CCRF-CEM leukemia 127% | MOLT-4 leukemia 117%

CC1=C(C(=O)OCc2ccccc2)C(c2cccc3ccccc23)n2c(nc3ccccc32)N1 (stereo not given)
inactive: SK-MEL-2 melanoma 18% | EKVX NSCLC 41.9% | SN12C renal 30.6% | UO-31 renal 34.2% | TK-10 renal 66.6% | ACHN renal 41.1% | CAKI-1 renal 30.5% | A498 renal 62.6% | CCRF-CEM leukemia 25.8% | MOLT-4 leukemia 32.3%

CS(=O)(=O)c1ccc(-n2nc(C(=O)NCc3ccccc3)cc2-c2ccc(Cl)cc2)cc1
inactive: SK-MEL-2 melanoma 92.9% | EKVX NSCLC 68% | SN12C renal 80.8% | UO-31 renal 56.5% | TK-10 renal 104% | ACHN renal 91.3% | CAKI-1 renal 76.1% | A498 renal 124% | CCRF-CEM leukemia 58.6% | MOLT-4 leukemia 59.4%

CS(=O)(=O)Nc1cc(-c2ccc3ncnc(Nc4ccc(OCc5cccnc5)c(Cl)c4)c3c2)cnc1Cl
active: SK-MEL-2 melanoma -76.7% | EKVX NSCLC -24.4% | SN12C renal 8.19% | TK-10 renal -27% | CAKI-1 renal 1.71% | A498 renal -25.6% | MOLT-4 leukemia -50.6%
inactive: UO-31 renal 23.2% | ACHN renal 32% | CCRF-CEM leukemia 11%

Clc1ccc(CNc2nc(SCCN3CCOCC3)nc3c2cnn3CC(Cl)c2ccc(Br)cc2)cc1 (stereo not given)
inactive: SK-MEL-2 melanoma 33.6% | EKVX NSCLC 31.8% | SN12C renal 42.7% | UO-31 renal 28.5% | TK-10 renal 68.7% | ACHN renal 23.5% | CAKI-1 renal 45% | A498 renal 106% | CCRF-CEM leukemia 19.7%
active: MOLT-4 leukemia -22.7%

S=C(Nc1ccccc1)Nc1ccc(OCc2nc3ccc(Cl)cc3[nH]2)cc1
inactive: SK-MEL-2 melanoma 91.4% | EKVX NSCLC 67.2% | SN12C renal 78.8% | UO-31 renal 70.3% | TK-10 renal 114% | ACHN renal 81.8% | CAKI-1 renal 84.1% | A498 renal 110% | CCRF-CEM leukemia 54.2% | MOLT-4 leukemia 52.3%

CN(CCSSCCN1CCOCC1)C(=O)Oc1cc2c(c3ccccc13)[C@H](CCl)CN2C(=O)c1cc2cc(OCCCN3CCC3)ccc2[nH]1
active: SK-MEL-2 melanoma -84.3% | EKVX NSCLC -61.3% | SN12C renal -9.12% | UO-31 renal -16.7% | TK-10 renal -10.3% | ACHN renal -66.8% | CAKI-1 renal -48.1% | A498 renal -14.5% | CCRF-CEM leukemia -41.3% | MOLT-4 leukemia -39.8%

Cc1ccc(C2CC(c3ccc(NC(=S)Nc4ccccc4)cc3)=NN2c2ccc(S(N)(=O)=O)cc2)cc1 (stereo not given)
active: EKVX NSCLC 9.1% | UO-31 renal 3.53% | ACHN renal -33.2% | CAKI-1 renal -10.6%
inactive: SK-MEL-2 melanoma 13.4% | SN12C renal 28.3% | TK-10 renal 21.6% | A498 renal 76.4% | CCRF-CEM leukemia 14.5% | MOLT-4 leukemia 25.8%
